Test results reported in PubChem BioAssay (EPA / NIEHS).
Values joined by “and” are separate entries in the source; they are usually repeats but may differ in a detail not shown here. Equal entries are not always repeated. Some compounds were tested as several samples or in several runs, with calls that do not always agree. Active and inactive are the calls of the source. Rule for the calls: active = hit-call score of the fitted dose curve at least 0.9, where 1 is the maximum; inactive = score below 0.9.

The compounds below were run on CYP2E1 (gene 1571) (assay: LTEA_HepaRG_CYP2E1: Life Technologies and Expression Analysis (LTEA) Assay for CYP2E1 using HepaRG (AID 2283485)). Details: mRNA level, 48 h; actives raise or lower the signal.
Method: LTEA_HepaRG is a cell based, multiplexed-readout assay that uses HepaRG, a human liver cell line, with measurements taken at 48 hours after chemical dosing on a 96-well plate.LTEA_HepaRG_CYP2E1 is one of 102 assay component(s) measured in the LTEA HepaRG cell culture assay. It is a marker of NR mediated metabolism.Data from the assay component LTEA_HepaRG_CYP2E1 was analyzed into 1 endpoint. This assay endpoint, LTEA_HepaRG_CYP2E1, was analyzed with bidirectional fitting relative to DMSO as the negative control and baseline of activity. Using a type of inducible reporter, measures of mRNA induction for gain or loss-of-signal activity can be used to understand regulation of transcription factor activity. To generalize the intended target to other relatable targets, this assay endpoint is annotated to the cyp intended target family, where the subfamily is xenobiotic metabolism.
A total of 1060 chemcials from the ToxCast library were tested in eight-point concentration-response experiments. Cell culture and cytotoxicity assays were conducted at Thermo Fisher Scientific's Custom Services facility (Madison, WI). A single lot of human HepaRG cells (Thermo Fisher Scientific, Frederick, MD) was used for the cell culture experiments. 96-well format collagen type I coated plates of human HepaRG cells were prepared using established methods. Briefly, cryopreserved HepaRG cells were thawed, plated at a density of approximately 100,000 cells/well in HepaRG Thaw, Plate, and General Purpose media (HPRG770, Thermo Fisher Scientific), and incubated for 48 hours. 0.5% DMSO was selected as vehicle control to balance the requisite need of DMSO in HepaRG cultures to maintain differentiation (for example, baseline metabolism, proportions of hepatocytes vs. cholangiocytes), while enabling further hepatic receptor pathway activation (for example, PXR and CAR) in response to chemical exposure. 48 hours after plating, the culture medium was replaced with HepaRG Serum-Free Incudtion Media. Cells were exposed to each test chemical in duplicate and maintained in CO2 incubators for another 48 hours. Chemical plates were thawed to room temperature and 200x concentrations of treatment groups were prepared. 8-point conentration-reponse curves were made with the highest exposure at 100 uM, followed by half-log dilutions, all in 0.5% DMSO. Each test plate contained variouse controls, induction positive controls (1mM phenobarbital), cytotoxicity positive controls ([…] aflatoxin B1), vehicle controls (0.5% DMSO), and total lysis controls (0.5% DMSO). Cell morphology images were taken using an Essen IncuCyte FLR automated microscope, with six 96-well plates imaged in about 24 minutes. Images were captured and exported and JPEG files. Spent culture media was transfered to black-well plates for the LDH assay, and remaining media was sorted at -80 C for later use. Cells were treated with RLT buffer and frozen until shipped for gene expression analysis. Total RNA was isolated from the cell suspension in 75 uL of Buffer RLT (Qiagen, Germantown, MD 20874) by Quintiles/Expression Analysis (Durham, NC) using a custom isolation procedure. Total RNA from each plate well was transferred to a preamplification plate. Fluidigm's 96.96 Dynamic ArrayTM (Fluidigm, Amsterdam, the Netherlands) technology was used for gene expression analyses by quantitative reverse transcription polymerase chain reaction (qRT-PCR, performed by Quintiles/Expression Analysis, Durham, NC)89. Standard TaqManTM Assays (Applied Biosystems/ThermoFisher Scientific, Foster City, CA) were used to assess the expression of 93 genes selected based on their selectivity and sensitivity to important hepatic receptors known to be modulated by environmental chemicals; importance in human hepatocyte functionality; and hepatotoxicity. […]
With O=C(O)COc1ccc(Cl)cc1Cl the AC50 was 29.3 µM (active).
CCC(C)(C)C(=O)OC1=C(c2ccc(Cl)cc2Cl)C(=O)OC12CCCCC2 was tested, and the AC50 was 23.1 µM (active).
With Oc1ccc(Cl)cc1Cc1ccccc1 the outcome was “inactive” and the AC50 was 50.5 µM (active).
In the case of CCOCN(C(=O)CCl)c1c(C)cccc1CC, the AC50 was 81.3 µM (active).
For COP(=S)(OC)Oc1ccc(SC)c(C)c1, the AC50 was 18.9 µM (active).
O=C(O)CCCOc1ccc(Cl)cc1Cl was tested, and the outcome was “inactive”.
Oc1cc(Cl)ccc1Oc1ccc(Cl)cc1Cl was tested, and the AC50 was 92.2 µM (active) and the outcome was “inactive”.
In the case of O=S1OCC2C(CO1)C1(Cl)C(Cl)=C(Cl)C2(Cl)C1(Cl)Cl (stereo not given), the AC50 was 55.7 µM (active).
In the case of CC1(C)C(C=C(Cl)Cl)C1C(=O)OC(C#N)c1ccc(F)c(Oc2ccccc2)c1 (stereo not given), the AC50 was 55.3 µM (active).
With CCCN(CCC)c1c([N+](=O)[O-])cc(C(F)(F)F)cc1[N+](=O)[O-] the outcome was “inactive”.
For CNC(=O)/C=C(\C)OP(=O)(OC)OC, the outcome was “inactive”.
CC[C@H](C)[C@H]1O[C@]2(C=C[C@@H]1C)C[C@@H]1C[C@@H](C/C=C(\C)[C@@H](O[C@H]3C[C@H](OC)[C@@H](O[C@H]4C[C@H](OC)[C@@H](O)[C@H](C)O4)[C@H](C)O3)[C@@H](C)/C=C/C=C3\CO[C@@H]4[C@H](O)C(C)=C[C@@H](C(=O)O1)[C@]34O)O2 (tested in a mixture with another compound) was tested, and the AC50 was 8.08 µM (active).
For CC(C)(C)C(O)/C(=C\c1ccc(Cl)cc1Cl)n1cncn1 (stereo not given), the AC50 was 12.9 µM (active).
In the case of CCCN(CCOc1c(Cl)cc(Cl)cc1Cl)C(=O)n1ccnc1, the AC50 was 14.6 µM (active).
With O=S(=O)(O)C(F)(F)C(F)(F)C(F)(F)C(F)(F)C(F)(F)C(F)(F)C(F)(F)C(F)(F)F the AC50 was 61.1 µM (active) [middle of 4 runs].
In the case of O=[N+]([O-])/N=C1\NCCN1Cc1ccc(Cl)nc1, the AC50 was 34.8 µM (active).
In the case of CNC(=O)Oc1ccccc1OC(C)C, the AC50 was 22.2 µM (active).
In the case of COc1nn(CSP(=S)(OC)OC)c(=O)s1, the outcome was “inactive”.
In the case of Cc1[nH]c(=O)n(C(C)(C)C)c(=O)c1Cl, the AC50 was 37 µM (active).
C[C@H]1[C@H](c2ccc(Cl)cc2)SC(=O)N1C(=O)NC1CCCCC1 was tested, and the AC50 was 32.5 µM (active).
For CNC(=O)CSP(=S)(OC)OC, the outcome was “inactive”.
For ClC1C(Cl)C(Cl)C(Cl)C(Cl)C1Cl (stereo not given), the AC50 was 22.3 µM (active) and 5.02 µM (active).
For CCc1ccc(C(=O)NN(C(=O)c2cc(C)cc(C)c2)C(C)(C)C)cc1, the AC50 was 42.4 µM (active).
C#CCN1C(=O)COc2cc(F)c(N3C(=O)C4=C(CCCC4)C3=O)cc21 was tested, and the AC50 was 26.1 µM (active).
For COP(=S)(OC)Oc1ccc([N+](=O)[O-])cc1, the outcome was “inactive”.
With CCC(C)Nc1c([N+](=O)[O-])cc(C(C)(C)C)cc1[N+](=O)[O-] (stereo not given) the AC50 was 49.3 µM (active).
With CCN(CC)C(=O)SCc1ccc(Cl)cc1 the AC50 was 27.3 µM (active).
In the case of CNC(=O)Oc1cccc(N=CN(C)C)c1, the outcome was “inactive”.
With COP(=O)(OC)OC=C(Cl)Cl the outcome was “inactive”.
O=C1c2ccccc2C(=O)N1SC(Cl)(Cl)Cl was tested, and the outcome was “inactive”.
In the case of CCC(C)(NC(=O)c1cc(Cl)c(C)c(Cl)c1)C(=O)CCl (stereo not given), the AC50 was 44 µM (active).
OCCOc1ccccc1 was tested, and the outcome was “inactive”.
For CC(C)N(C(=O)COc1nnc(C(F)(F)F)s1)c1ccc(F)cc1, the AC50 was 42.2 µM (active).
In the case of O=[N+]([O-])c1c(Cl)c(Cl)c(Cl)c(Cl)c1Cl, the AC50 was 34.3 µM (active).
For N#Cc1c(Cl)c(Cl)c(Cl)c(C#N)c1Cl, the AC50 was 66.1 µM (active).
O=C(NC(=O)c1c(F)cccc1F)Nc1ccc(OC(F)(F)C(F)OC(F)(F)F)c(Cl)c1 (stereo not given) was tested, and the outcome was “inactive”.
O=C(Nc1ccccc1)Nc1cnns1 was tested, and the AC50 was 70.3 µM (active).
With CC1(c2ccc(Oc3ccccc3)cc2)OC(=O)N(Nc2ccccc2)C1=O (stereo not given) the AC50 was 5.56 µM (active).
